This is an account of results in the supplement of paper PMC10681739.

For assay [1], the target named is T1, ETS1 (UniProt P14921).
T1 sequence: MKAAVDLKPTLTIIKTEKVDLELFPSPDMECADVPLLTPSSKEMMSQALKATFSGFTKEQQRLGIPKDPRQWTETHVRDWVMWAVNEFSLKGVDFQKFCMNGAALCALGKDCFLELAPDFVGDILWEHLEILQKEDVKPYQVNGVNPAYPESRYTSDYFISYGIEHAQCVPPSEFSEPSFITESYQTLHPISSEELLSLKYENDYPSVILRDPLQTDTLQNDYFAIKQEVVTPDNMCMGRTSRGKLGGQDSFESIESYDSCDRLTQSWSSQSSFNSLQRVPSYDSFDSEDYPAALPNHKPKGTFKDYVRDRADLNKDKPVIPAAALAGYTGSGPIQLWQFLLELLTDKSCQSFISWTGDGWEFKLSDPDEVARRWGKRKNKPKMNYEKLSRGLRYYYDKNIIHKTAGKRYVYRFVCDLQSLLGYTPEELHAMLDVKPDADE
Put plainly: ETS1 binding intensity (PBM fluorescence), ETS1 alone (arbitrary fluorescence units); higher = stronger binding. As to conditions: ETS1 concentration 1 nM; RUNX1 concentration 0 nM.

The target of assay [2] is RUNX1 (UniProt Q01196). Put plainly: RUNX1 binding intensity (PBM fluorescence), RUNX1 alone (arbitrary fluorescence units); higher = stronger binding. As to conditions: RUNX1 concentration 2 nM; ETS1 concentration 0 nM. As for the experimental part: (§1)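 Cooperative gcPBM on 36-bp genomic probes with neighbouring ETS1 and RUNX1 sites. Recombinant human RUNX1 (2 nM) was incubated alone or with ETS1 (25 nM) and detected with anti-RUNX1 antibody plus Alexa488 secondary. Values are medians over 4 replicate spots; the RUNX1+ETS1 data were normalised to the RUNX1-only data. The probes sit in constant array flanks that are not printed.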
RUNX1, sequence (Q01196 whole entry): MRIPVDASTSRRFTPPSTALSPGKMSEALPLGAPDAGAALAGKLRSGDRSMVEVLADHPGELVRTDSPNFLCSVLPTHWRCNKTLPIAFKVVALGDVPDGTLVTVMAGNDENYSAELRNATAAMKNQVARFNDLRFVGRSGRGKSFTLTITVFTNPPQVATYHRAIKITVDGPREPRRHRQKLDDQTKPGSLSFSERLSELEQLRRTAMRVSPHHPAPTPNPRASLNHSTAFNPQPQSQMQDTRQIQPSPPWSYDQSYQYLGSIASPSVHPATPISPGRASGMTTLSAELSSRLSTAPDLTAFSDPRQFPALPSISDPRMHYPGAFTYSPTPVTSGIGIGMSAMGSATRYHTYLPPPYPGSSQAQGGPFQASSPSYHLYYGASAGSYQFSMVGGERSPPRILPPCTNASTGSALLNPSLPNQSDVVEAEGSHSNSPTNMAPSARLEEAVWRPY

Assay [3] addresses T1, ETS1. Put plainly: ETS1 binding intensity (PBM fluorescence) in presence of RUNX1, normalised to ETS1-only experiment (arbitrary fluorescence units); higher = stronger binding. As to conditions: ETS1 concentration 1 nM; RUNX1 concentration 25 nM.
The target of assay [4] is RUNX1 (UniProt Q01196). Put plainly: RUNX1 binding intensity (PBM fluorescence) in presence of ETS1, normalised to RUNX1-only experiment (arbitrary fluorescence units); higher = stronger binding. Conditions: RUNX1 concentration 2 nM; ETS1 concentration 25 nM. As for the experimental part:
as §1
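For RUNX1 binding intensity (PBM fluorescence) in presence of ETS1, normalised to RUNX1-only experiment in this document: Full-length recombinant human ETS1 or RUNX1 bound to double-stranded 36-bp genomic probes on microarrays, detected by protein-specific primary antibody and Alexa488 secondary, spot fluorescence as median of four replicate spots.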
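For RUNX1 binding intensity (PBM fluorescence), RUNX1 alone in this document: Full-length recombinant human RUNX1 bound to double-stranded 36-bp genomic probes on a high-density microarray, scored as Alexa488 fluorescence per spot via anti-RUNX1 antibody, median of four replicate spots.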

Sequence GGCTTTTCCGGGATCCCTTTCGCCTCATCACCGCAG registered an ETS1 binding intensity in the assay with ETS1 [1] of 522.

Consider CCACTCCCAGCTCCATCCTGTGGGTAGAACTCAGTG, for which the ETS1 binding intensity in the assay with ETS1 [1] came to 477.

In the case of AGAAACATCCTGCCCAGCCACCTGACCACAAGGCAC, the RUNX1 binding intensity with RUNX1 [2] came to 1280; in the assay with RUNX1 [4] it was 3130. Further, in the assay with ETS1 [3], the ETS1 binding intensity is 1070.

CTTCCCTTGCCCCGGAAAAGGGCGGTAAGAGGGAGC: the ETS1 binding intensity with ETS1 [1] came out at 1200.

TTTTGCCCAACAGGATGTGGTTTCTAAAGCAGACGG: the values for the RUNX1 binding intensity in the assay with RUNX1 [2] and in the assay with RUNX1 [4] were 1290 and 18500, respectively. In addition, the ETS1 binding intensity with ETS1 [3] was 31600.

Turning to CCTCTGTTCTTCACAGGAAGCCACAGGCCTCCCCTG, the values for the RUNX1 binding intensity with RUNX1 [2] and with RUNX1 [4] were 958 and 1050, respectively. Further, the ETS1 binding intensity with ETS1 [3] amounted to 3160.

In the case of GGGGCCTCTGCTACTTCCTAGACCGCAAAATGGAGA, the RUNX1 binding intensity came to 5260 with RUNX1 [2] and 6150 with RUNX1 [4]. Besides, the ETS1 binding intensity in the assay with ETS1 [3] turned out to be 1570.

For AAGTGGAGAGCGGAAGTGAGCTGTGGGTGACTGCAG, the RUNX1 binding intensity stood at 759 with RUNX1 [2] and 1240 in the assay with RUNX1 [4]. In addition, the ETS1 binding intensity with ETS1 [3] was 8400.

In the assay with ETS1 [1], TCGGAACGGAAGGGAGGCACGAAACCGCGAGTGGAG yielded an ETS1 binding intensity of 607.

Take CCACTCCAGGAAACTCCTCCAGGTGAGCCCACAACT: in the assay with ETS1 [1], the ETS1 binding intensity came out at 500.

For GCCGATGAGGAAGTGAGGGCCAACCACACTGCTCAG, the values for the RUNX1 binding intensity in the assay with RUNX1 [2] and in the assay with RUNX1 [4] were 878 and 749, respectively. For the same sequence, the ETS1 binding intensity in the assay with ETS1 [3] amounted to 673.

With TAGGCTGAAGACTTCCGCCCCGCAGAGGACTTGCCT, the figures for the RUNX1 binding intensity in the assay with RUNX1 [2] and with RUNX1 [4] were 839 and 1170, respectively. For the same sequence, the ETS1 binding intensity in the assay with ETS1 [3] was 974.

CTTACAGTCACAACAGGATGTGGTTTGACATTTACT: the values for the RUNX1 binding intensity with RUNX1 [2] and with RUNX1 [4] were 869 and 3860, respectively. Also, in the assay with ETS1 [3], the ETS1 binding intensity worked out at 32800.

As for CACTTGTCCTTCCTGGCCTGCGGCCGCCACCACTTC, in the assay with ETS1 [1], the ETS1 binding intensity was found to be 443.

GAGCAGCGGGAGGAAGCTGCGGCGCGCAGAGCAGAG showed an ETS1 binding intensity with ETS1 [1] of 534.

As to CAGCGGCCGTCGCGGGAAGTGCGGTCGCCGCGGCCA, the ETS1 binding intensity in the assay with ETS1 [3] worked out at 1120. Moreover, the RUNX1 binding intensity in the assay with RUNX1 [4] was determined as 966.

In the case of CTGTCCCTAGCAGGATGTGGTTTGCACATTGCTGCT, the RUNX1 binding intensity stood at 962 with RUNX1 [2] and 4600 with RUNX1 [4]. Moreover, the ETS1 binding intensity with ETS1 [3] is 12500.

For AGGTCTCCGGAAGTGGGTCTGCGGCGCGCGGGATGC, the ETS1 binding intensity with ETS1 [3] was 8540. In addition, in the assay with RUNX1 [4], the RUNX1 binding intensity amounted to 3290.

As to TATGTCTGACTTCCGCTCGTGGTTTCCATCTTAGCC, the RUNX1 binding intensity in the assay with RUNX1 [2] was 895; with RUNX1 [4], 2850. The ETS1 binding intensity in the assay with ETS1 [3] worked out at 5230.

In turn, TCTCTATGGTTTCCGTTGGGTGTGTGGTTTTTTTGT came in with an ETS1 binding intensity with ETS1 [1] of 579.

CAGAGACACCTGCGGAAGCCACAGGGAGGTCACAGA showed an ETS1 binding intensity with ETS1 [1] of 495.

GAGTGGGGGTGGGGAGGAAGCCACAGGGCCGGGCTG: the ETS1 binding intensity in the assay with ETS1 [1] was determined as 624.

Consider TCTACATCCTGCAGTTCTCCATTGTGGCCATTAGGT, for which the ETS1 binding intensity with ETS1 [1] was 443.

As for TAGCCATCGTGCAAAGGATGTGGTGAAGTCAGTCAG, in the assay with ETS1 [1], the ETS1 binding intensity amounted to 942.

On to AGGAGAACTTCCGCCCTTACTATATTACCGCCGGTA, for which the figures for the RUNX1 binding intensity with RUNX1 [2] and in the assay with RUNX1 [4] were 737 and 1520, respectively. Besides, in the assay with ETS1 [3], the ETS1 binding intensity was found to be 1090.

In the assay with ETS1 [1], TCTCTCTACGGAAGCTGGTAGGGCTGTGGGTGCTTC registered an ETS1 binding intensity of 729.

In the assay with ETS1 [1], GACCTGACAACATCCTGGCGCAGTGGGTTGGCCCTG gave an ETS1 binding intensity of 496.

For AAAACAAGGACTTCCGCCTCCCTGCGGTCCCTCCCC, the RUNX1 binding intensity in the assay with RUNX1 [2] came to 894; with RUNX1 [4], 1880. Besides, the ETS1 binding intensity with ETS1 [3] was 2730.

The sequence TCTAAATCACTTCCTGTTACAGAAACCACAGGCCTG yielded an ETS1 binding intensity in the assay with ETS1 [1] of 4300.

With GCGCCCCGCTTCCGGGGCCGCCCTAAACCGCGGCCG, the RUNX1 binding intensity was 1520 with RUNX1 [2] and 3790 with RUNX1 [4]. For the same sequence, the ETS1 binding intensity with ETS1 [3] was determined as 2870.

With AGGGCGCCGCTTCCGGGAGCCCGCAAGCGGCCTCCG, the ETS1 binding intensity with ETS1 [1] was determined as 606.

Regarding TGCCCAGTACTTCCTCTTGTGGGGGAGCACAACTTG, in the assay with ETS1 [1], the ETS1 binding intensity turned out to be 569.

The sequence CCTCCAGGAAGCGATAAGTGACTGTGGTGGAGAGAG returned an ETS1 binding intensity in the assay with ETS1 [1] of 663.

On to CCTTTACTTCCTTTTACTTCTAACCACAGAATTAAA, for which the RUNX1 binding intensity with RUNX1 [2] stood at 7760; in the assay with RUNX1 [4] it was 14200. Moreover, the ETS1 binding intensity with ETS1 [3] amounted to 1810.

Regarding TGACTAAGACCGGAAGAAACCACAAAAACACAAAAA, the RUNX1 binding intensity with RUNX1 [2] amounted to 2700; in the assay with RUNX1 [4] it was 4540. In the assay with ETS1 [3], the ETS1 binding intensity came to 6730.

With TAGCATGTGAGCTTCCTGTGGGTTTGTGCAGCCCCA, the ETS1 binding intensity in the assay with ETS1 [1] is 616.

In the case of CTCTCCACCTCCTTCCGACCAGGACCGCACCCCCCC, in the assay with ETS1 [3], the ETS1 binding intensity amounted to 939. In the assay with RUNX1 [4], the RUNX1 binding intensity was 1650.

Take GAAAGACAGGATGTGGGATAGATCTCAACCACCTTT: the ETS1 binding intensity with ETS1 [3] stood at 4970. In addition, the RUNX1 binding intensity in the assay with RUNX1 [4] was found to be 4740.

For TTACGTTAAGGAGGAAACTCTGTGGTTAAACTGTAG, the ETS1 binding intensity with ETS1 [3] worked out at 2050. Moreover, the RUNX1 binding intensity with RUNX1 [4] was found to be 1810.

On to GGAGCGGCGGAAGGGAGCTTGCGGCGGGAGGCTGAA, for which the ETS1 binding intensity with ETS1 [1] came to 423.

In turn, GTCCCCCGGAACCGTCTCCTCCCCCGCACGCGCCGC gave an ETS1 binding intensity with ETS1 [1] of 516.
